Laboratory results from PubChem BioAssay (NCI).
The panel holds about 83,000 compounds, 20% with a hit somewhere; the sample as a whole holds those more often.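 48-hour exposure, single concentration, 96-well plates; percent growth endpoint where 0 means no net growth. Active: below 10.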 A number with no mark means an inactive call. Calls of active or inactive are those of the source.

Test system: M14 melanoma
Test: NCI-60 one-dose screen, 48 h (100 = growth as untreated, 0 = no growth, -100 = all killed)
Conditions: 10 µM unless noted

| SMILES | growth |
| --- | --- |
| COCCn1cc(-c2csc(-c3c[nH]c4ccccc34)n2)c2cccnc21 | 18.6% |
| COC(=O)c1c2c(c[n+]([O-])c1C)C(=O)C=C(NCc1ccccc1)C2=O | -92.2% (active) |
| ClC(Cl)c1nc(-c2ccccc2)n2nc(-c3ccccc3)cc2n1 | 32.3% |
| CN(C)c1ccc([C@@H](C(=O)Nc2cccc([N+](=O)[O-])c2)N(C(=O)c2cc3ccccc3[nH]2)c2cccc([N+](=O)[O-])c2)cc1 | 93.7% |
| CC(C)(Sc1cc(C(C)(C)C)c(O)c(C(C)(C)C)c1)Sc1cc(C(C)(C)C)c(OC(=O)CCC(=O)O)c(C(C)(C)C)c1 | 50.9% |
| COc1cc(C=C2C(=O)NC(=S)NC2=O)cc(CN2CCCC2)c1O | 109% |
| Cc1cc(C)c2c(c1)N(C)c1ncnc(-n3c(C)nc4cc(C)ccc43)c1CC2C (stereo not drawn) | 25.3% |
| Brc1ccc(Nc2nc(Nc3cnc4ccccc4c3)c3[nH]cnc3n2)cc1 | 84.8% |
| COc1cc(C[C@H]2COc3cc(O)cc(O)c3C2=O)ccc1O | 9.16% (active) |
| CC(=O)c1c(Nc2cccc(F)c2)[nH]c2c(Cl)cc(Cl)c(Cl)c2c1=O | 6.55% (active) |
| COC12C=C/C(=C(/C(=O)OCc3csc(SC)n3)C(=O)CCCCCCCCC3(OC)C=C/C(=C(/C(=O)OCc4cnc(SC)s4)C(=O)CCCCCCCC1)O3)O2 (stereo not drawn) | 12% |
| COC12C=C/C(=C(/C(=O)OCCSc3ccnn3C)C(=O)CCCCCCCCC3(OC)C=C/C(=C(/C(=O)OCCSc4ccnn4C)C(=O)CCCCCCCC1)O3)O2 | -3.79% (active) |
| O=C(/C=C/C12c3ccccc3C(c3ccccc31)C1C(=O)NC(=O)C12)c1ccco1 (stereo not drawn) | 46.6% |
